What was measured:
Conditions in all cases: concentration: 1 μM,replicates: in singlicate; n = 1
[1] = tested on: RIOK1
[2] = tested on: RIOK2
[3] = tested on: RIOK3
[4] = tested on: RIPK1
[5] = tested on: RIPK2
[6] = tested on: RIPK4
[7] = tested on: RIPK5
[8] = tested on: ROCK1
[9] = tested on: ROCK2
[10] = tested on: ROS1
[11] = tested on: RPS6KA4(Kin.Dom.1-N-terminal)
[12] = tested on: RPS6KA4(Kin.Dom.2-C-terminal)
[13] = tested on: RPS6KA5(Kin.Dom.1-N-terminal)
[14] = tested on: RPS6KA5(Kin.Dom.2-C-terminal)
[15] = tested on: T1, RSK1(Kin.Dom.1-N-terminal)
T1 construct: gene RPS6KA1

[16] = tested on: T2, RSK1(Kin.Dom.2-C-terminal)
T2 construct: gene RPS6KA1

[17] = tested on: T3, RSK2(Kin.Dom.1-N-terminal)
T3 construct: gene RPS6KA3

[18] = tested on: T4, RSK2(Kin.Dom.2-C-terminal)
T4 construct: gene RPS6KA3

[19] = tested on: T5, RSK3(Kin.Dom.1-N-terminal)
T5 construct: gene RPS6KA2

[20] = tested on: T6, RSK3(Kin.Dom.2-C-terminal)
T6 construct: gene RPS6KA2
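Also: KINOMEscan kinase panel screen.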

Structure (SMILES)	%Inh [1] [%]	%Inh [2] [%]	%Inh [3] [%]	%Inh [4] [%]	%Inh [5] [%]	%Inh [6] [%]	%Inh [7] [%]	%Inh [8] [%]	%Inh [9] [%]	%Inh [10] [%]	%Inh [11] [%]	%Inh [12] [%]	%Inh [13] [%]	%Inh [14] [%]	%Inh [15] [%]	%Inh [16] [%]	%Inh [17] [%]	%Inh [18] [%]	%Inh [19] [%]	%Inh [20] [%]
Cn1ccc2ncnc(Oc3ccc(NC(=O)Nc4ccnc(C(F)(F)F)c4)c(Cl)c3)c21	0	19	6	0	0	0	0	17	0	0	0	7	3	7	0	9	0	35	0	1
Cn1ccc2ncnc(Oc3ccc(NC(=O)Nc4cnn(C(C)(C)C)c4)c(Cl)c3)c21	4	29	0	12	40	0	0	6	0	0	0	5	32	0	0	27	11	0	0	9
Cl.c1ccc(Oc2ccc(Nc3ccnc4cc(-c5ccc(CN6CCNCC6)o5)ccc34)cc2)nc1 [GW567142]	0	0	0	0	95.5	0	4	5	32	0	0	0	0	14	2	16	0	0	0	9
CCNCC(Cc1ccccc1)NC(=O)c1cc(Br)c(-c2ccnc3[nH]ccc23)s1.Cl.Cl (stereo not shown) [GSK1383280]	61	61	72	0	0	20	32	99.8	99.6	44	67	21	43	22	21	18	42	0	10	1
CS(=O)(=O)Nc1ccc(-c2ccnc3[nH]ccc23)cc1 [GSK993273]	98.6	67	93.9	0	18	30	0	98.5	98.4	9	0	94.1	0	86	17	55	35	29	19	54
Cn1ccc2ncnc(Oc3ccc(NC(=O)Nc4cccc(C(F)(F)F)c4)c(Cl)c3)c21	6	2	41	6	43	0	11	0	26	12	2	0	0	2	0	86	13	16	0	27
COc1cc(Nc2nccc(N3CCC(NC(=O)c4cccc(C#N)c4)C3)n2)cc(OC)c1OC (stereo not shown) [GSK1379751]	90.2	0	89	0	25	32	0	10	35	9	0	0	0	34	17	0	0	0	4	0
CCn1c(-c2nonc2N)nc2cncc(Br)c21 [SB-738004]	19	3	17	27	11	58	1	99.7	99.6	7	3	86			0	38	50	27	9	6
Cl.Nc1n[nH]c2cc(-c3ccccn3)ccc12 [GSK2189892]	47	0	24	0	0	4	6	0	5	12	15	0	26	0	29	0	0	0	0	0
COc1cccc(C2=C(Nc3cccc(Cl)c3)C(=O)NC2=O)c1 [SB-341556]	41	14	1	0	0	4	16	0	0	0	11	0	5	0	28	24	25	11	1	0
CCn1c(-c2nonc2N)nc2cncc(CNC3CCNCC3)c21.Cl [SB-747651]	30	0	6	0	5	19	0			0	44	6	78	0	21	0	16	6	7	9
CC(C)S(=O)(=O)N1CCN(Cc2ccc3c(c2)nc(NC(=O)c2ccsc2)n3C[C@H](O)c2ccccc2)CC1 [GW635815]	36	33	25	20	4	7	0	66	63	20	29	0	12	0	96.1	0	91.8	6	93.5	24
Cc1n[nH]c2cc(Nc3ccnc(Nc4cccc(CN5CCOCC5)c4)n3)ccc12 [GW682569]	100	84	96.5	4	79	62	0	27	1	57	0	0	0	21	3	28	22	20	0	0
CC(=O)Nc1nc2cnc(Nc3cc(NC(=O)c4cccc(CC(C)(C)C#N)c4)ccc3C)nc2s1	0	22	0	0	0	25	0	19	0	6	0	2	13	0	5	0	0	26	0	0
CNC(=O)c1ccccc1Nc1nc(Nc2cccc(CS(C)(=O)=O)c2)ncc1C.O=CO [GSK1520489]	97.9	89	91.8	21	30	98	65	89	75	90	95.7	0	43	0	96.5	43	99.9	12	99	0
CN(c1cccc(CNc2nc(Nc3ccc4c(c3)CC(=O)N4)ncc2C(F)(F)F)c1)S(C)(=O)=O	78	19	70	3	0	0	16	0	17	89	48	3	12	20	67	13	87	23	78	27
O=C1NCCc2[nH]c(-c3ccncc3)cc21	35	20	30	4	4	56	24	97.9	95.4	21	15	92.7	0	58	4	35	8	23	16	27

Structure (SMILES)	%Inh [1] [%]	%Inh [2] [%]	%Inh [3] [%]	%Inh [4] [%]	%Inh [5] [%]	%Inh [6] [%]	%Inh [7] [%]	%Inh [8] [%]	%Inh [9] [%]	%Inh [10] [%]	%Inh [11] [%]	%Inh [12] [%]	%Inh [13] [%]	%Inh [14] [%]	%Inh [15] [%]	%Inh [16] [%]	%Inh [17] [%]	%Inh [18] [%]	%Inh [19] [%]	%Inh [20] [%]
C[C@@H](Oc1cc(-n2cnc3ccc(-c4ccncc4)cc32)sc1C(N)=O)c1ccccc1Cl [GSK483724]	93	70	73	40	26	0	3	23	19	42	20	0	25	5	40	0	34	0	39	0
Cl.Cl.NC[C@H](CC1CCCCC1)NC(=O)c1ccc(-c2ccnc3[nH]ccc23)s1 [GSK1581428]	100	45	90.1	0	0	0	0	100	98.9	26	82	79	84	67	23	12	83	0	57	21
COc1cccc(OC)c1C(=O)Nc1cccc(-c2nn3ccccc3c2-c2ccnc(Nc3cccc(F)c3)n2)c1 [GSK361065]	43	2	19	17	38	9	32	0	14	4	8	14	0	0	36	0	0	13	6	15
Nc1nccc(-c2ccc3c(N)n[nH]c3c2)n1 [GSK1034945]	96.5	52	91.2	3	14	77	0		56	0	0	81	7	62	4	32	29	22	31	1
COC(=O)c1cccc(NC(=O)NC2CCN(c3ccnc(NCc4ccc(F)cc4)n3)CC2)c1 [GSK1379860]	22	0	6	0	0	5	0	25	19	8	7	0	7	0	18	0	0	9	3	0
Cc1ccc(C(=O)Nc2ccc(Oc3ccc4nc(NC(=O)C5CC5)cn4c3)c(F)c2)c(=O)n1-c1ccccc1	0	0	9	99.9	12	0	0	0	0	0	22	0	0	0	0	0	0	37	22	2
Cn1cc(-c2cccc3c(N)c(C(N)=O)nnc23)cn1	36	52	60	3	3	37	17	11	20	6	53	30	21	13	0	0	23	44	21	0
COc1cc2nccc(Nc3ccc(Oc4ccccc4)cc3)c2cc1OC.Cl [GI261656]	11	0	4	6	98.3	3	50	16	29	27	0	0	0	12	2	0	0	0	0	0
O=C(Nc1n[nH]c2cc(-c3ccco3)ccc12)C1CC1 [SB-737447]	81	10	79	13	0	36	3	0	0	2	0	18	0	23	16	0	22	0	18	0
c1ccc(Oc2ccc(Nc3ccnc4ccc(-c5ccccn5)cc34)cc2)cc1 [GW407034]	16	5	0	0	95.7	16	31	11	0	10	11	0	3	0	10	0	7	8	19	0
C[C@@H]1CNc2c(sc3ccc4nc(-c5ccc(O)cc5)ccc4c23)C(=O)N1	0	18	3	0	27	3	27	65	51	0	6	98.8	2	17	6	12	58	70	12	47
OCCn1cc(-c2cnc3nnn(Cc4ccc5ncccc5c4)c3n2)cn1	0	0	19	0	0	0	0	0	0	0	1	0	0	2	9	0	0	0	0	0
CSc1nccc(-c2c(-c3ccc(F)cc3)ncn2CCCN2CCOCC2)n1.Cl [SB-217146]	0	0	0	0	0	3	33	40	10	0	27	0	0	4	3	17	46	0	0	18
CN(c1ccc2c(c1)nc(NCc1ccc(F)cc1)n2C)c1ccnc(Nc2ccc(CS(C)(=O)=O)cc2)n1.Cl [GW813244]	1	21	17	99.8	25	24	50	0	42	57	12	0	0	4	0	32	31	0	9	28
CN(c1ccccc1CNc1nc(Nc2ccc3c(c2)CC(=O)N3)ncc1C(F)(F)F)S(C)(=O)=O	41	0	61	0	0	0	27	0	0	96.5	89	46	71	14	86	0	89	0	91.1	7
C[C@@H]1CCN(C(=O)N2CCCC2)C[C@@H]1N(C)c1ncnc2[nH]ccc12	0	0	2	0	0	13	24	43	67	23	0	2	0	0	0	14	10	0	0	22

Source: publication PMC5540273 (PLoS ONE, 2017)
